# Assay results taken from PubChem BioAssay (Tox21).
# Values without a mark were called inactive. Inconclusive results are not listed. A call without a number means that no potency is given here. The source made the active and inactive calls. Calls follow the shape of the dose curve; as a rule, active = well fitted curve in the direction sought with a large enough effect in the repeat runs; inconclusive = weak or mixed curves; inactive = no such curve, though single readings can be large; an effect the other way counts as inactive or inconclusive.
# What was measured:
# [1] = A CellTox Green Cytotoxicity Assay to monitor cytotoxicity in HEK293 cells - 40 hour (AID 1224871); also: nearly all actives have a fitted effect of over 45% in size
# Outline: (§1)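 HEK293 cells premixed with CellTox Green dye were seeded at 600 cells/well and left 5 h at 37 C/5% CO2 before pin transfer of 23 nL compound in DMSO. Fluorescence from dye bound to dead-cell DNA was read during 40 h treatment.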
# [2] = qHTS RealTime-Glo MT Cell Viability Assay in HepG2 cells - 8 hour (AID 1224873); also: nearly all actives have a fitted effect of over 55% in size
# Outline: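 HepG2 cells (600/well) mixed with RealTime-Glo MT reagent, settled 5 h at 37 C/5% CO2 before compound addition. Nonlytic NanoLuc luminescence from viable-cell prosubstrate reduction read repeatedly during 40 h treatment at 37 C.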
# [3] = qHTS RealTime-Glo MT Cell Viability Assay in HEK293 cells - 40 hour (AID 1224874); details: RealTime-Glo luminescence; max response: stronger effect = lower value; also: nearly all actives have a fitted effect of over 50% in size; also: potency is read from the fitted curve at half-maximal effect
# Outline: (§2)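 HEK293 cells mixed with RealTime-Glo reagents (NanoLuc plus cell-permeant prosubstrate) at 600 cells/well, preincubated 5 h at 37 C/5% CO2, then given 23 nL compound in DMSO. Nonlytic luminescence from viable cells was read at 0, 8, 16, 24, 32 and 40 h.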
# [4] = A CellTox Green Cytotoxicity Assay to monitor cytotoxicity in HEK293 cells - 24 hour (AID 1224875); also: series mostly up to about 77 µM; nearly all actives have a fitted effect of over 45% in size
# Outline: as §1
# [5] = A CellTox Green Cytotoxicity Assay to monitor cytotoxicity in HepG2 cells - 16 hour (AID 1224876); also: nearly all actives have a fitted effect of over 45% in size
# Outline: (§3)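 HepG2 cells were seeded together with the CellTox Green dye at 600 cells/well, left 5 h at 37 C/5% CO2, then given compounds in DMSO. Fluorescence from dye bound to dead-cell DNA was read repeatedly over 40 h of treatment at 37 C.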
# [6] = qHTS RealTime-Glo MT Cell Viability Assay in HepG2 cells - 32 hour (AID 1224877); also: nearly all actives have a fitted effect of over 55% in size
# Outline: (§4)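 Compound treatment began 5 h after plating HepG2 cells (600/well) with NanoLuc luciferase and prosubstrate. Plates stayed at 37 C for 40 h; luminescence was captured at six time points, 0 h through 40 h.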
# [7] = A CellTox Green Cytotoxicity Assay to monitor cytotoxicity in HepG2 cells - 24 hour (AID 1224878); also: nearly all actives have a fitted effect of over 45% in size
# Outline: as §3
# [8] = A CellTox Green Cytotoxicity Assay to monitor cytotoxicity in HepG2 cells - 40 hour (AID 1224879); also: nearly all actives have a fitted effect of over 40% in size; also: potency is read from the fitted curve at half-maximal effect
# Outline: as §3
# [9] = qHTS RealTime-Glo MT Cell Viability Assay in HEK293 cells - 0 hour (AID 1224880)
# Outline: as §2
# [10] = A CellTox Green Cytotoxicity Assay to monitor cytotoxicity in HEK293 cells - 32 hour (AID 1224881); also: nearly all actives have a fitted effect of over 40% in size
# Outline: as §1
# [11] = A CellTox Green Cytotoxicity Assay to monitor cytotoxicity in HepG2 cells - 0 hour (AID 1224882); also: nearly all actives have a fitted effect of over 35% in size
# Outline: as §3
# [12] = A CellTox Green Cytotoxicity Assay to monitor cytotoxicity in HepG2 cells - 32 hour (AID 1224883); also: nearly all actives have a fitted effect of over 50% in size; also: potency is read from the fitted curve at half-maximal effect
# Outline: as §3
# [13] = A CellTox Green Cytotoxicity Assay to monitor cytotoxicity in HEK293 cells - 8 hour (AID 1224884); also: nearly all actives have a fitted effect of over 35% in size
# Outline: as §1
# [14] = qHTS RealTime-Glo MT Cell Viability Assay in HepG2 cells - 16 hour (AID 1224885); also: nearly all actives have a fitted effect of over 50% in size
# Outline: as §4
# [15] = A CellTox Green Cytotoxicity Assay to monitor cytotoxicity in HEK293 cells - 16 hour (AID 1224888); also: nearly all actives have a fitted effect of over 35% in size
# Outline: as §1
# [16] = qHTS RealTime-Glo MT Cell Viability Assay in HepG2 cells - 0 hour (AID 1224889); also: nearly all actives have a fitted effect of over 50% in size
# Outline: as §4
# [17] = A CellTox Green Cytotoxicity Assay to monitor cytotoxicity in HepG2 cells - 8 hour (AID 1224890); also: nearly all actives have a fitted effect of over 45% in size
# Outline: as §3
# [18] = qHTS RealTime-Glo MT Cell Viability Assay in HEK293 cells - 16 hour (AID 1224872)
# Outline: (§5)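 Quantitative high-throughput screen of the Tox21 10K library in HEK293: cells and RealTime-Glo reagents plated together, compound added at 5 h, luminescence monitored through 40 h at 37 C.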
# [19] = qHTS RealTime-Glo MT Cell Viability Assay in HEK293 cells - 24 hour (AID 1224886)
# Outline: as §5
# [20] = qHTS RealTime-Glo MT Cell Viability Assay in HEK293 cells - 8 hour (AID 1224887)
# Outline: as §2
smiles,measurement,setting,value
Nc1ccn([C@@H]2O[C@H](CO)[C@@H](O)C2(F)F)c(=O)n1,Potency,[1],inactive
same,outcome,[2],inactive
same,Potency,[3],756 nM (active)
same,outcome,[4],inactive
same,outcome,[5],inactive
same,Potency,[6],inactive
same,outcome,[7],inactive
same,Potency,[8],inactive
same,Potency,[9],inactive
same,outcome,[10],inactive
same,Potency,[11],inactive
same,Potency,[12],inactive
same,outcome,[13],inactive
same,outcome,[14],inactive
same,outcome,[15],inactive
same,Potency,[16],inactive
same,outcome,[17],inactive
CC(C)CC(C)(N)C#N (stereo not drawn),Potency,[18],inactive
same,outcome,[2],inactive
same,max response,[3],5.01%
same,outcome,[4],inactive
same,outcome,[5],inactive
same,Potency,[6],inactive
same,Potency,[8],inactive
same,Potency,[9],inactive
same,outcome,[10],inactive
same,Potency,[11],inactive
same,Potency,[12],inactive
same,outcome,[13],inactive
same,outcome,[14],inactive
same,Potency,[19],inactive
same,Potency,[20],inactive
same,outcome,[15],inactive
same,outcome,[17],inactive
O=C(O)c1cn(C2CC2)c2cc(N3CCNCC3)c(F)cc2c1=O,Potency,[1],inactive
same,Potency,[18],inactive
same,outcome,[2],inactive
same,outcome,[4],inactive
same,outcome,[5],inactive
same,Potency,[6],inactive
same,outcome,[7],inactive
same,Potency,[8],inactive
same,Potency,[9],inactive
same,outcome,[10],inactive
same,Potency,[11],inactive
same,Potency,[12],inactive
same,outcome,[13],inactive
same,outcome,[14],inactive
same,Potency,[19],inactive
same,Potency,[20],inactive
same,outcome,[15],inactive
same,Potency,[16],inactive
same,outcome,[17],inactive
CCCCS(=O)(=O)N[C@@H](Cc1ccc(OCCCCC2CCNCC2)cc1)C(=O)O,Potency,[1],inactive
same,Potency,[18],inactive
same,outcome,[2],inactive
same,max response,[3],-0.348%
same,outcome,[5],inactive
same,Potency,[6],inactive
same,outcome,[7],inactive
same,Potency,[8],inactive
same,Potency,[9],inactive
same,Potency,[11],inactive
same,Potency,[12],inactive
same,outcome,[13],inactive
same,outcome,[14],inactive
same,Potency,[19],inactive
same,Potency,[20],inactive
same,outcome,[15],inactive
same,Potency,[16],inactive
same,outcome,[17],inactive
Cc1cccc(C)c1NC(=O)CC12CCCN1CCC2,Potency,[1],inactive
same,Potency,[18],inactive
same,outcome,[2],inactive
same,max response,[3],5.91%
same,outcome,[4],inactive
same,Potency,[6],inactive
same,Potency,[9],inactive
same,outcome,[10],inactive
same,outcome,[13],inactive
same,outcome,[14],inactive
same,Potency,[19],inactive
same,Potency,[20],inactive
same,outcome,[15],inactive
same,Potency,[16],inactive
same,outcome,[17],inactive
CCCCCCCCCC[N+](C)(C)[O-],Potency,[1],inactive
same,Potency,[18],inactive
same,outcome,[2],inactive
same,max response,[3],-6.97%
same,outcome,[4],inactive
same,Potency,[6],inactive
same,Potency,[9],inactive
same,outcome,[10],inactive
same,Potency,[11],inactive
same,outcome,[13],inactive
same,outcome,[14],inactive
same,Potency,[19],inactive
same,Potency,[20],inactive
same,outcome,[15],inactive
same,outcome,[17],inactive
CC(=O)O[C@@]12CO[C@@H]1C[C@H](O)[C@@]1(C)C(=O)[C@H](O)C3=C(C)[C@@H](OC(=O)[C@H](O)[C@@H](NC(=O)OC(C)(C)C)c4ccccc4)C[C@@](O)([C@@H](OC(=O)c4ccccc4)[C@H]21)C3(C)C,Potency,[1],inactive
same,outcome,[2],inactive
same,Potency,[3],33.8 nM (active)
same,outcome,[4],inactive
same,outcome,[5],inactive
same,Potency,[6],inactive
same,Potency,[8],6 nM (active)
same,Potency,[9],inactive
same,outcome,[10],inactive
same,Potency,[11],inactive
same,Potency,[12],6.7 nM (active)
same,outcome,[13],inactive
same,outcome,[14],inactive
same,Potency,[20],inactive
same,outcome,[15],inactive
same,Potency,[16],inactive
same,outcome,[17],inactive
Cc1c(N)c(=O)n(-c2ccccc2)n1C,Potency,[1],inactive
same,Potency,[18],inactive
same,outcome,[2],inactive
same,max response,[3],-5.41%
same,outcome,[4],inactive
same,Potency,[6],inactive
same,Potency,[9],inactive
same,outcome,[10],inactive
same,Potency,[11],inactive
same,outcome,[13],inactive
same,outcome,[14],inactive
same,Potency,[19],inactive
same,Potency,[20],inactive
same,outcome,[15],inactive
same,Potency,[16],inactive
same,outcome,[17],inactive
CC(=O)c1ccc2ccccc2c1,Potency,[1],inactive
same,Potency,[18],inactive
same,outcome,[2],inactive
same,max response,[3],8.54%
same,outcome,[4],inactive
same,Potency,[6],inactive
same,Potency,[9],inactive
same,outcome,[10],inactive
same,Potency,[11],inactive
same,outcome,[13],inactive
same,outcome,[14],inactive
same,Potency,[19],inactive
same,Potency,[20],inactive
same,outcome,[15],inactive
same,Potency,[16],inactive
O=C(O)CCCC[P+](c1ccccc1)(c1ccccc1)c1ccccc1,Potency,[1],inactive
same,Potency,[18],inactive
same,outcome,[2],inactive
same,max response,[3],-10.4%
same,outcome,[4],inactive
same,Potency,[6],inactive
same,Potency,[9],inactive
same,outcome,[10],inactive
same,Potency,[11],inactive
same,outcome,[13],inactive
same,outcome,[14],inactive
same,Potency,[19],inactive
same,Potency,[20],inactive
same,outcome,[15],inactive
same,Potency,[16],inactive
same,outcome,[17],inactive
CCNS(=O)(=O)c1ccc(C)cc1,Potency,[18],inactive
same,outcome,[2],inactive
same,max response,[3],0.516%
same,outcome,[4],inactive
same,outcome,[5],inactive
same,Potency,[6],inactive
same,outcome,[7],inactive
same,Potency,[8],inactive
same,Potency,[9],inactive
same,Potency,[11],inactive
same,outcome,[13],inactive
same,outcome,[14],inactive
same,Potency,[19],inactive
same,Potency,[20],inactive
same,outcome,[15],inactive
same,Potency,[16],inactive
C=CCOCC(O)CO (stereo not drawn),Potency,[18],inactive
same,outcome,[2],inactive
same,max response,[3],16.5%
same,Potency,[6],inactive
same,Potency,[9],inactive
same,outcome,[13],inactive
same,outcome,[14],inactive
same,Potency,[19],inactive
same,Potency,[20],inactive
same,Potency,[16],inactive
CNCCO,Potency,[1],inactive
same,Potency,[18],inactive
same,outcome,[2],inactive
same,outcome,[4],inactive
same,outcome,[5],inactive
same,Potency,[6],inactive
same,outcome,[7],inactive
same,Potency,[8],inactive
same,Potency,[9],inactive
same,outcome,[10],inactive
same,Potency,[11],inactive
same,Potency,[12],inactive
same,outcome,[13],inactive
same,outcome,[14],inactive
same,Potency,[19],inactive
same,Potency,[20],inactive
same,outcome,[15],inactive
same,Potency,[16],inactive
same,outcome,[17],inactive
CCCn1cc[n+](C)c1C,Potency,[1],inactive
same,Potency,[18],inactive
same,outcome,[2],inactive
same,max response,[3],0.77%
same,outcome,[4],inactive
same,outcome,[5],inactive
same,Potency,[8],inactive
same,Potency,[9],inactive
same,outcome,[10],inactive
same,Potency,[11],inactive
same,Potency,[12],inactive
same,outcome,[13],inactive
same,outcome,[14],inactive
same,Potency,[19],inactive
same,Potency,[20],inactive
same,outcome,[15],inactive
same,Potency,[16],inactive
same,outcome,[17],inactive
